Assay outcomes deposited in PubChem BioAssay by The Scripps Research Institute Molecular Screening Center.
Shown are actives, neighbours in structure and some others; about 3.4% of the full set was active somewhere.
TEAD-YAP inh = TEAD-YAP interaction inhibition | inhibition, % at 9.12 µM | HEK-TIYL cells, TEAD-Gal4/YAP UAS-luciferase luminescence | 1.4% of 640,000 active; in the data active means inhibition above about 32%;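 further: 0% = median of test compound wells and 100% = reference inhibitor wells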
GPR151 activ = human GPR151 activation. PathHunter beta-arrestin GPR151 cells, luminescence. 1% of 650,000 active. activation, % at 11.2 µM; in the data active means activation above about 4.9%;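 further: 0% = median of compound wells and 100% = cells with positive control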
Target sequence (Q8TDV0 whole entry, looked up): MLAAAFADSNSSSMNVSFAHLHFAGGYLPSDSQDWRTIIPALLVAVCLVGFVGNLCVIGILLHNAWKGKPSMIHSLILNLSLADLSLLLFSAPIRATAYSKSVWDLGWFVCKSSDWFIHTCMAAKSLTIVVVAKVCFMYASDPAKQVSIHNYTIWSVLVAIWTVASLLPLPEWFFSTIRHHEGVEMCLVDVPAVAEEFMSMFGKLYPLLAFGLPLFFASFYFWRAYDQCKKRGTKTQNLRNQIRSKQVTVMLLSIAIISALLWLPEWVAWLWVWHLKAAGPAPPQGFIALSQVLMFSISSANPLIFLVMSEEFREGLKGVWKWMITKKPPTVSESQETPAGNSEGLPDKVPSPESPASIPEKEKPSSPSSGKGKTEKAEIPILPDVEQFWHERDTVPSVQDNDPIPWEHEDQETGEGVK
MITF primary = blocks human microphthalmia-associated transcription factor | AlphaScreen MITF homodimerization, bead proximity signal | AID 1259374 | 0.91% of 650,000 active | inhibition, % at 2.6 µM; in the data active means inhibition above about 50%;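 further: 0% = vehicle wells with protein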
FBW7 activator = activators of human E3 ligase FBW7; Q969H0; AlphaScreen FBW7–phospho-cyclin E peptide binding, activator screen; normalized activity (activation), % at 26.1 µM; 0.13% of 650,000 active; AID 1259310; in the data active means normalized activity above about 1.9%;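 further: purified mutant Fbw7 with reduced substrate affinity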
MITF confirm = confirmation of human MITF inhibitors; shares compounds with MITF primary; AlphaScreen MITF homodimerization, biotin/His-MITF beads; inhibition, % at 2.6 µM; 16% of 4,700 active; AID 1259372;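 active means inhibition above a cutoff derived from the DMSO control wells, cut at about 28% in these data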;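 further: 0% = MITF dimer wells with DMSO only; inhibitors lower the bead chemiluminescence by keeping MITF from dimerizing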
AlphaScreen intf2 = optically interferes with AlphaScreen signal; shares compounds with MITF primary; inhibition, % at 2.6 µM; 7.6% of 4,700 active; LysRS AlphaScreen counterscreen, signal interference, triplicate;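 active means inhibition above a cutoff derived from the DMSO control wells, cut at about 30% in these data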
Starred values were filed as active, the others as inactive; . = no result given.

SMILES | TEAD-YAP inh | GPR151 activ | MITF primary | FBW7 activator | MITF confirm | AlphaScreen intf2
Fc1cccc(CN2CCN(Cc3cccc4ccccc34)CC2)c1 | -3 | 0 | 86* | 0 | 5 | 19
COc1ccc(-c2nc(NC(=O)CSc3ccc(F)cc3)sc2C)cc1 | -3 | 2 | -2 | 0 | . | .
COC(=O)C(Cc1c[nH]c2ccccc12)NC(=O)C(C)C (centres undefined) | 3 | 1 | 24 | 0 | . | .
COC(=O)c1ccc(OCCOCCN2CC(C)OC(C)C2)cc1 (centres undefined) | 10 | 0 | 52* | 0 | -7 | -8
Clc1ccc(OCCCCn2ccnc2)cc1Cl | -1 | -2 | 55* | 0 | 13 | 17
COc1ccc(C/C(C)=N/Nc2nc3ccccc3[nH]2)cc1 | -45 | -1 | 67* | 0 | 16 | 38*
Cc1cccc(C)c1NC(=O)CNCCN1CCOCC1 | 1 | -1 | 92* | 0 | -12 | -5
Cc1cccc(C)c1OCCOCCN1CCN(C)CC1 | -1 | 2 | 64* | 0 | 21 | 16
CC1=C(C(=O)OC2CCC(C)CC2)C(c2ccccc2Cl)NC(=O)N1 (centres undefined) | -6 | -1 | 81* | 0 | 11 | 20
O=[N+]([O-])c1cccc(CN2CCN(c3ccccn3)CC2)c1 | -2 | 1 | 51* | 1 | 4 | -2
O=C1CS(=O)(=O)C(c2ccccc2)N1c1ccccc1 (centres undefined) | -2 | 3 | 72* | 0 | -2 | -1
O=C(Nc1ccc2c(c1)CN(Cc1cccnc1)CC2)C1CCCO1 (centres undefined) | 0 | 0 | 12 | 0 | . | .
CCOc1ccc(NC(=O)C2CC(=O)N(CC)C(=Nc3ccc(OC)cc3)S2)cc1 (centres undefined) | 5 | -1 | 15 | 0 | . | .
CCCCNc1ncnc(N)c1[N+](=O)[O-] | 21 | 3 | -1 | 0 | . | .
CC1CCCC(NC(=O)c2ccc(CNS(=O)(=O)c3ccc(Cl)cc3)cc2)C1C (centres undefined) | 5 | -1 | -1 | 0 | . | .
CC(C)N(CCNc1ncnc2nc(Nc3ccccc3)[nH]c12)C(C)C | -7 | -2 | 5 | 0 | . | .
COc1cccc(/C(C)=N/N2CCN(Cc3cccc4ccccc34)CC2)c1 | 8 | -1 | 2 | 0 | . | .
COc1ccc(OC)c(CN2CCN(Cc3ccccc3C(F)(F)F)CC2)c1 | -1 | -1 | 71* | 0 | 9 | -5
COc1ccc(C2Nc3ccccc3-c3nnc(SCc4ccc(C)cc4)nc3O2)cc1O (centres undefined) | -9 | 0 | -8 | 0 | . | .
CN(Cc1ccccc1)c1ccnc2c(-c3ccc4c(c3)OCO4)cnn12 | -39 | 0 | -20 | 0 | . | .
CCCCn1c(=O)c2c(ncn2CC(C)=O)n(CCCC)c1=O | -8 | 1 | 0 | 0 | . | .
CCC(C)c1ccc(OCCNCCO)cc1 (centres undefined) | -1 | 1 | 56* | 0 | -17 | -8
CCOC(=O)c1c(NC(=O)CSc2nnc(CNC(=O)c3cccs3)n2-c2cccc(C)c2C)sc2c1CCC2 | 1 | -1 | -6 | 0 | . | .
CCSc1ccccc1C(=O)NCc1ccc2c(c1)OCO2 | 10 | -1 | 75* | 0 | 8 | 17
CC(=O)Nc1ccccc1NC(=O)c1cc([N+](=O)[O-])ccc1Cl | 3 | 1 | -4 | 0 | . | .
SMILES | TEAD-YAP inh | GPR151 activ | MITF primary | FBW7 activator | MITF confirm | AlphaScreen intf2
CCOc1ccc(NC(=O)CC2OCCN(Cc3ccccc3)C2=O)cc1 (centres undefined) | 5 | 1 | 2 | 0 | . | .
CCOC(=O)C(Oc1ncc(Cl)cn1)c1ccc2c(c1)CCO2 (centres undefined) | 0 | -2 | 13 | 0 | . | .
COC(=O)COc1ccccc1/C=C(/C#N)c1nc2ccc(C)cc2[nH]1 | 12 | 0 | -19 | 0 | . | .
COc1cccc(CN2CCN(Cc3cccnc3)CC2)c1OC | 7 | -1 | 76* | 0 | 5 | 11
COc1ccc(CN2CCN(Cc3ccccn3)CC2)cc1Br | 3 | 0 | 68* | 0 | 6 | 18
COC(=O)C1C(=O)NC(SCC(=O)Nc2ccc(C(C)=O)cc2)=C(C#N)C1c1ccc(C(C)C)cc1 (centres undefined) | 12 | 0 | 4 | 0 | . | .
O=C(C(c1ccccc1)c1ccccc1)N1CCN(Cc2ccc(F)cc2)CC1 | 6 | -2 | 62* | 0 | 9 | 23
CC1(C)C2CCC1(C)C(NCC(O)COCc1ccccc1F)C2 (centres undefined) | -1 | 1 | 65* | 0 | -10 | -4
CCCCCC(=O)NNC(=O)c1ccc(-c2ccccc2)cc1 | -5 | -1 | 76* | 1 | 24 | -5
C(=N\c1nc2ccccc2s1)/Nc1nc2ccccc2s1 | -3 | -3 | 52* | 0 | 12 | 16
